# Target: Ephrin type-A receptor 4 (Homo sapiens) (UniProt P54764)
# Conditions: at 0.1 µM
# Ephrin type-A receptor 4 (Homo sapiens), sequence (P54764 whole entry): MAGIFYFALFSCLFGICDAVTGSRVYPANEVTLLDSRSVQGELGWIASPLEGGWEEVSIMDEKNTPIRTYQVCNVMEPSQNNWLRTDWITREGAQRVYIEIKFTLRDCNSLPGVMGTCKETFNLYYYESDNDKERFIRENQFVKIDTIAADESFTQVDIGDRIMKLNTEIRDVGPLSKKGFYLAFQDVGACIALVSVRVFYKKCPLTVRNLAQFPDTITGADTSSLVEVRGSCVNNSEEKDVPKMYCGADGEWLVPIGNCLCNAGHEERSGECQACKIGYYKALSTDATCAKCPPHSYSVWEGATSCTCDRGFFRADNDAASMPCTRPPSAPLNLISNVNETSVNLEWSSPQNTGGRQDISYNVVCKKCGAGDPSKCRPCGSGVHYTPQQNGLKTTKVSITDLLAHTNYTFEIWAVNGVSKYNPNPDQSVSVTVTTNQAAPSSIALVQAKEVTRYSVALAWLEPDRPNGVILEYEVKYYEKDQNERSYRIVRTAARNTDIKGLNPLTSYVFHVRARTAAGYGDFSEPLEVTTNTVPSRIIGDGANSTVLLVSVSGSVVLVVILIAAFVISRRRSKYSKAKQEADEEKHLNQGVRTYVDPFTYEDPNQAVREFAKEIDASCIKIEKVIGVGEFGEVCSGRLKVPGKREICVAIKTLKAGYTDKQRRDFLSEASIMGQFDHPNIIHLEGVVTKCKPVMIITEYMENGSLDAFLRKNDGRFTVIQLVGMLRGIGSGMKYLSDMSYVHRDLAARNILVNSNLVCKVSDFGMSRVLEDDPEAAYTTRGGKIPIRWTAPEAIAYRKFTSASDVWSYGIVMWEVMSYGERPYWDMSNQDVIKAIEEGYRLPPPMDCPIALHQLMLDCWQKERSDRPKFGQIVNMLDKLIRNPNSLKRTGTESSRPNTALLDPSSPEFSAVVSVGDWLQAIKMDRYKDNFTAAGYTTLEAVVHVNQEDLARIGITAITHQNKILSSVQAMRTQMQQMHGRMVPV
row,SMILES,inhibition
1,NC(=O)c1sc(-n2cnc3ccc(C(F)(F)F)cc32)cc1OCc1ccccc1Br,10.1%
2,CCOc1ccc2c(-c3ccnc(Nc4cccc(C(F)(F)F)c4)n3)cnn2n1,6.67%
3,COc1ccc(-c2cc(-c3c[nH]nc3-c3ccccn3)ccn2)cc1,8.66%
4,CCn1c(-c2nonc2N)nc2ccccc21,7.78%
5,Cc1cccc(Nc2ncc(-c3ccccc3)o2)c1,5.68%
6,Nc1nc(-c2ccc(F)cc2)c(-c2ccc3ncccc3n2)s1,9.7%
7,COc1cc(N2CCN(C(C)C)CC2)ccc1Nc1nc(Nc2ccc(F)cc2C(N)=O)c2cc[nH]c2n1,4.96%
8,c1ccc(-c2nc3n(c2-c2ccc4c(c2)OCO4)CCC3)nc1,4.05%
9,Fc1ccc(-c2nn3ccccc3c2-c2ccncc2)cc1,5.14%
10,CN(C)CCOc1ccc(-c2nc(-c3ccncc3)c(-c3ccc4c(c3)CC/C4=N\O)[nH]2)cc1,6.96%
11,COC(=O)Nc1nc2ccc(Oc3ccc(NC(=O)Nc4cccc(Cl)c4)cc3)cc2[nH]1,22.3%
12,N#Cc1c(NC(=O)CN2CCOCC2)sc2c1CCCC2,7.58%
13,O=C(O[C@H]1CN[C@H](C#Cc2cc3ncnc(Nc4ccc(Cc5ccccc5)cc4)c3s2)C1)N1CCOCC1,3.73%
14,CC(C)(CO)CNC(=O)c1ccc2c(c1)/C(=N/Nc1ccc(S(N)(=O)=O)cc1)C(=O)N2,-0.06%
15,CS(=O)(=O)CCNCc1coc(-c2ccc3ncnc(Nc4ccc(OCc5ccccc5)cc4)c3c2)c1,8.01%
16,CC(=O)Nc1cccc(C#Cc2cncnc2Nc2ccc(OCc3cccc(F)c3)c(Cl)c2)c1,8.19%
17,COc1cc2ncn(-c3cc(OCc4ccccc4C(F)(F)F)c(C(=O)N(C)C)s3)c2cc1OC,2.87%

row,SMILES,inhibition
1,NS(=O)(=O)c1ccc(Nc2ncc(-c3ccccc3)o2)cc1,7.23%
2,Nc1nc(-c2cccc(Cl)c2)c(-c2ccc3ncccc3n2)s1,11%
3,CCn1cc(-c2ccnc3[nH]ccc23)c(-c2cccc(NC(=O)Nc3ccc(OCc4ccccc4)cc3)c2)n1,0.23%
4,Fc1cccc(COc2ccc(Nc3ncnc4sc(-c5ccco5)cc34)cc2Cl)c1,7.43%
5,N#Cc1c(NC(=O)c2ccc(F)cc2)sc2c1CCCC2,4.24%
6,COc1cccc(-n2ncc3c(N/N=C/c4ccc(F)cc4)ncnc32)c1,7.96%
7,c1cc(-c2cnn3nc(N4CCOCC4)ccc23)nc(NC2CC2)n1,10.2%
8,CCn1c(-c2nonc2N)nc2c(C#CC(C)(C)O)nc(OC[C@H](N)c3ccccc3)cc21,5.06%
9,Nc1ncc(-c2cccc(S(N)(=O)=O)c2)c2scc(-c3ccc(F)c(Cl)c3)c12,54.9%
10,O=C(Nc1n[nH]c2cc(-c3ccc(F)cc3)ccc12)C1CC1,7.63%
11,CC(=O)NCc1cccc(C#Cc2cncnc2Nc2ccc(OCc3cccc(F)c3)c(Cl)c2)c1,-2.22%
12,CNC(=O)c1cccc(C#Cc2cncnc2Nc2ccc(OCc3cccc(F)c3)c(Cl)c2)c1,5.81%
13,COc1cccc(-c2c[nH]c3c(N/N=C/c4ccncc4)ncnc23)c1,8.17%
14,[O-][S+]1CCN(Cc2ccc(-c3ccc4ncnc(Nc5ccc(OCc6cccc(F)c6)c(Cl)c5)c4c3)o2)CC1,7.3%
15,CCN(CC)S(=O)(=O)c1ccc(OC)c(Nc2ncc(-c3ccccc3)o2)c1,9.54%
16,CCCN(CCS(C)(=O)=O)Cc1ccc(-c2ccc3ncnc(Nc4ccc(OCc5cccc(F)c5)c(Cl)c4)c3c2)o1,5.97%
17,COc1cc2c(cc1Nc1nc(Nc3ccsc3C(N)=O)c3cc[nH]c3n1)N(C(=O)CN(C)C)CCC2(C)C,7.86%

# Target: Ephrin type-A receptor 4 (Homo sapiens) (UniProt P54764)
# Conditions: at 1 µM
row,SMILES,inhibition
1,NC(=O)c1sc(-n2cnc3ccc(C(F)(F)F)cc32)cc1OCc1ccccc1Br,8.59%
2,CCOc1ccc2c(-c3ccnc(Nc4cccc(C(F)(F)F)c4)n3)cnn2n1,9.91%
3,COc1ccc(-c2cc(-c3c[nH]nc3-c3ccccn3)ccn2)cc1,14.1%
4,CCn1c(-c2nonc2N)nc2ccccc21,9.13%
5,Cc1cccc(Nc2ncc(-c3ccccc3)o2)c1,5.88%
6,Nc1nc(-c2ccc(F)cc2)c(-c2ccc3ncccc3n2)s1,14.6%
7,COc1cc(N2CCN(C(C)C)CC2)ccc1Nc1nc(Nc2ccc(F)cc2C(N)=O)c2cc[nH]c2n1,6.43%
8,c1ccc(-c2nc3n(c2-c2ccc4c(c2)OCO4)CCC3)nc1,2.75%
9,Fc1ccc(-c2nn3ccccc3c2-c2ccncc2)cc1,11.7%
10,CN(C)CCOc1ccc(-c2nc(-c3ccncc3)c(-c3ccc4c(c3)CC/C4=N\O)[nH]2)cc1,9.28%
11,COC(=O)Nc1nc2ccc(Oc3ccc(NC(=O)Nc4cccc(Cl)c4)cc3)cc2[nH]1,62.9%
12,N#Cc1c(NC(=O)CN2CCOCC2)sc2c1CCCC2,13.1%
13,O=C(O[C@H]1CN[C@H](C#Cc2cc3ncnc(Nc4ccc(Cc5ccccc5)cc4)c3s2)C1)N1CCOCC1,5.5%
14,CC(C)(CO)CNC(=O)c1ccc2c(c1)/C(=N/Nc1ccc(S(N)(=O)=O)cc1)C(=O)N2,10.3%
15,CS(=O)(=O)CCNCc1coc(-c2ccc3ncnc(Nc4ccc(OCc5ccccc5)cc4)c3c2)c1,5.86%
16,CC(=O)Nc1cccc(C#Cc2cncnc2Nc2ccc(OCc3cccc(F)c3)c(Cl)c2)c1,0.69%
17,COc1cc2ncn(-c3cc(OCc4ccccc4C(F)(F)F)c(C(=O)N(C)C)s3)c2cc1OC,4.19%

row,SMILES,inhibition
1,NS(=O)(=O)c1ccc(Nc2ncc(-c3ccccc3)o2)cc1,12%
2,Nc1nc(-c2cccc(Cl)c2)c(-c2ccc3ncccc3n2)s1,14.8%
3,CCn1cc(-c2ccnc3[nH]ccc23)c(-c2cccc(NC(=O)Nc3ccc(OCc4ccccc4)cc3)c2)n1,3.4%
4,Fc1cccc(COc2ccc(Nc3ncnc4sc(-c5ccco5)cc34)cc2Cl)c1,9.74%
5,N#Cc1c(NC(=O)c2ccc(F)cc2)sc2c1CCCC2,2.26%
6,COc1cccc(-n2ncc3c(N/N=C/c4ccc(F)cc4)ncnc32)c1,15.7%
7,c1cc(-c2cnn3nc(N4CCOCC4)ccc23)nc(NC2CC2)n1,10.9%
8,CCn1c(-c2nonc2N)nc2c(C#CC(C)(C)O)nc(OC[C@H](N)c3ccccc3)cc21,4.87%
9,Nc1ncc(-c2cccc(S(N)(=O)=O)c2)c2scc(-c3ccc(F)c(Cl)c3)c12,92%
10,O=C(Nc1n[nH]c2cc(-c3ccc(F)cc3)ccc12)C1CC1,4.17%
11,CNC(=O)c1cccc(C#Cc2cncnc2Nc2ccc(OCc3cccc(F)c3)c(Cl)c2)c1,6.8%
12,COc1cccc(-c2c[nH]c3c(N/N=C/c4ccncc4)ncnc23)c1,30.5%
13,[O-][S+]1CCN(Cc2ccc(-c3ccc4ncnc(Nc5ccc(OCc6cccc(F)c6)c(Cl)c5)c4c3)o2)CC1,11.6%
14,CCN(CC)S(=O)(=O)c1ccc(OC)c(Nc2ncc(-c3ccccc3)o2)c1,13.8%
15,CCCN(CCS(C)(=O)=O)Cc1ccc(-c2ccc3ncnc(Nc4ccc(OCc5cccc(F)c5)c(Cl)c4)c3c2)o1,5.71%
16,COc1cc2c(cc1Nc1nc(Nc3ccsc3C(N)=O)c3cc[nH]c3n1)N(C(=O)CN(C)C)CCC2(C)C,6.49%
